Pf Dd2 inh: P. falciparum Dd2 growth inhibition. activity change, % at 10 µM. AID 1159554. 2.3% of 94,000 active. SYBR Green, 72 h; active compounds read low; in the data active = activity change below about -80%; inconclusive = no clear call, values can overlap the other calls
C diff growth: inhibitors of Clostridium difficile growth. Clostridium difficile clinical isolate growth, OD600, 24 h; active compounds read low. growth activity, negative = inhibition, % at 16 µg/mL (by protocol). 0.25% of 86,000 active;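 active = mean growth activity at or below -80% and every replicate also at or below -80%; inconclusive = mean at or below -80% but some replicate above -80%; inactive = mean growth activity above -80%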;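 also: 0% = DMSO wells and -100% = levofloxacin 16 µg/mL wells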
T cruzi growth-1: inhibitors of T. cruzi proliferation; 5.9% of 77,000 active; AID 624255; T. cruzi beta-gal in NIH3T3, GalScreen luminescence, 90 h; inhibition, % at 8.34 µM;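 active = mean inhibition above about 93%, with at least 55% of replicates each passing it, limit read from the data, passing the limit was not always enough; inconclusive = only one of those two conditions holds; inactive = neither condition holds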
T cruzi growth-2: Trypanosoma cruzi proliferation inhibition; shares compounds with T cruzi growth-1; T. cruzi beta-gal in NIH3T3, GalScreen luminescence, 90 h; AID 651739; 72% of 5,600 active; inhibition, % at 8.35 µM;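 active = mean replicate inhibition above about 95% and at least 55% of replicates individually reaching it, limit read from the data; inconclusive = only one of the two criteria is met; inactive = neither criterion is met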
T cruzi growth-3: blocks T. cruzi growth in NIH3T3 host cells; 21% of 5,600 active; shares compounds with T cruzi growth-1; T. cruzi beta-gal in NIH3T3, GalScreen luminescence, 90 h; inhibition, % at 2.09 µM;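 active = mean inhibition above about 95%, with at least 55% of replicates also reaching it, limit read from the data; inconclusive = meets just one of the two conditions; inactive = meets neither condition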;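 also: plate controls were neutral control median for no effect and positive control median for full effect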
3T3 cytotox: cytotoxicity in mouse NIH/3T3 fibroblasts | shares compounds with T cruzi growth-1 | AID 651742 | cytotoxicity (signal decrease), % at 8.35 µM | NIH/3T3 viability, CellTiter-Glo ATP luminescence, 90 h | 14% of 5,600 active;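 active = mean signal decrease across replicates above about 35% based on untreated-well scatter, with enough replicates individually passing, limit read from the data; inconclusive = no rule stated though some were filed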;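 also: 0% = median of neutral control wells and 100% = median of positive control wells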
3T3 cytotox 2: cytotoxicity in mouse NIH/3T3 fibroblasts. shares compounds with T cruzi growth-1. NIH/3T3 viability, CellTiter-Glo ATP luminescence, 90 h. inhibition, % at 24.9 µM. 56% of 5,600 active. AID 651744;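 active = mean loss of cell viability signal at or above a set limit, and enough replicates individually reaching it; inconclusive = meets only the mean limit or only the replicate share; inactive = meets neither condition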;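 also: 0% = median of neutral control wells and 100% = median of positive control wells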
* = called active by the depositor; ? = inconclusive; · = no result given; ! = a repeat was not active. This is a sample that favours compounds with a hit; in the whole collection about 6.8% have one here.

SMILES	Pf Dd2 inh	C diff growth	T cruzi growth-1	T cruzi growth-2	T cruzi growth-3	3T3 cytotox	3T3 cytotox 2
O=C1CN(S(=O)(=O)c2ccccc2)C[C@@H]2[C@H](c3ccc(Br)cc3)[C@H](CO)N12	-14	50	·	·	·	·	·
COc1ccc(S(=O)(=O)Nc2cccc3c2O[C@@H](CN(C)Cc2ccc(C(=O)O)cc2)[C@@H](C)CN([C@@H](C)CO)C3=O)cc1	29	·	21	·	·	·	·
C[C@H]1CN([C@@H](C)CO)C(=O)CCCn2cc(nn2)CO[C@@H]1CN(C)C(=O)Nc1ccc(C(C)(C)C)cc1	-2	1	-5	·	·	·	·
COc1ccc(NC(=O)Nc2ccc3c(c2)C(=O)N([C@H](C)CO)C[C@@H](C)[C@@H](CN(C)Cc2ccccc2)OCCCC[C@H](C)O3)cc1	-62	14	103*	108*	68	-3	59*
COc1cccc(-c2ccc3c(c2)O[C@@H](CN(C)C(=O)C2CCCCC2)[C@H](C)CN([C@H](C)CO)S3(=O)=O)c1	-69	0	105*	96*	36	29	91*
CCCNC(=O)Nc1ccc2c(c1)C(=O)N(C)C[C@@H](OC)[C@@H](C)CN(CCC(F)(F)F)[C@@H](C)CO2	·	·	9	·	·	·	·
C[C@H]1CN([C@@H](C)CO)C(=O)c2cc(/C=C/c3ccccc3)cnc2O[C@@H]1CN(C)Cc1ccccc1	-59	15	106*	109*	79	24	103*
COc1ccc(-c2ccc3c(c2)[C@@H]2[C@@H](CCN2C(=O)C2CC2)[C@@H](CO)N3C)cc1	-4	10	101*	107*	109*	-6	50*
CC=Cc1ccc2n(c1=O)C[C@@H]1[C@@H](CO)[C@H](C(=O)NC3CCC3)N(C(=O)C3CC3)[C@H]21 (mixture of isomers)	47	-4	·	·	·	·	·
C[C@@H]1CCCCO[C@H](CN(C)C(=O)Nc2ccccc2)[C@@H](C)CN([C@H](C)CO)C(=O)c2cc(NC(=O)Nc3ccc(C(F)(F)F)cc3)ccc2O1	-24	0	·	·	·	·	·
C[C@@H]1CN([C@@H](C)CO)C(=O)CCCn2cc(nn2)CO[C@H]1CN(C)C(=O)c1ccc(N2CCN(C)CC2)cc1	-2	-2	?	35	5	-23	1
Cc1ccccc1S(=O)(=O)N1CC[C@H]2[C@H](CO)Nc3ccc(-c4ccccc4)cc3[C@H]21	17	66	93	·	·	·	·
C[C@@H]1CN([C@@H](C)CO)S(=O)(=O)c2ccc(/C=C/c3ccccc3)cc2O[C@H]1CN(C)C	7	-2	75	·	·	·	·
CN(C)C(=O)c1cccc(-c2ccc3c(c2)[C@@H]2[C@@H](CCN2S(=O)(=O)c2cn(C)cn2)[C@H](CO)N3)c1	29	-3	?	96*	66	-11	-23
C[C@H]1CN([C@@H](C)CO)S(=O)(=O)c2ccc(C#CC3CC3)cc2O[C@@H]1CN(C)C(=O)c1cccc(F)c1	-8	4	·	·	·	·	·
C[C@@H]1CN([C@@H](C)CO)C(=O)c2cc(C#Cc3ccccc3F)cnc2O[C@H]1CN(C)C(=O)C1CCCCC1	-33	-23	·	·	·	·	·
O=C(Nc1ccc2c(c1)[C@@H]1C[C@H](CC(=O)N3CCOCC3)O[C@H](CO)[C@@H]1O2)NC1CCCCC1	8	·	20	·	·	·	·
O=C(C[C@H]1CC[C@@H]2[C@H](COC[C@H](O)CN2C(=O)Nc2ccc(C(F)(F)F)cc2)O1)NCC1CC1	-17	-23	-2	·	·	·	·
O=C(Nc1ccc(Cl)cc1)N[C@H]1CC[C@@H](CCn2cc(C3(O)CCCC3)nn2)O[C@H]1CO	5	·	15	·	·	·	·
C[C@H](CO)N1C[C@H](C)[C@@H](CN(C)C(=O)Nc2ccc(C(F)(F)F)cc2)OCCCC[C@H](C)Oc2ccc(NC(=O)NC3CCCCC3)cc2C1=O	-79	1	113*	105*	105*	6	11
COc1ccc(NC(=O)Nc2ccc3c(c2)C(=O)N([C@@H](C)CO)C[C@@H](C)[C@@H](CN(C)S(=O)(=O)c2ccc(C)cc2)OCCCC[C@@H](C)O3)cc1	-60	·	97*	104*	31	-24	-11
C[C@H](CO)N1C[C@H](C)[C@@H](CN(C)Cc2ccc3c(c2)OCO3)OCCCC[C@H](C)Oc2ccc(N(C)C)cc2C1=O	31	-1	·	·	·	·	·
C[C@@H]1CN([C@@H](C)CO)C(=O)c2cccc(NC(=O)c3ccncc3)c2O[C@@H]1CN(C)Cc1ccc(Cl)c(Cl)c1	-18	3	97*	100*	84	-11	6
Cc1noc(C)c1S(=O)(=O)Nc1ccc2c(c1)C(=O)N([C@@H](C)CO)C[C@@H](C)[C@H](CN(C)S(=O)(=O)c1ccc(Cl)cc1)OCCCC[C@@H](C)O2	-69	10	90	·	·	·	·
Cc1ccc(S(=O)(=O)N(C)C[C@H]2OCCCC[C@H](C)Oc3ccc(NC(=O)NC4CCCCC4)cc3C(=O)N([C@H](C)CO)C[C@@H]2C)cc1	-67	-4	112*	109*	30	-3	5
SMILES	Pf Dd2 inh	C diff growth	T cruzi growth-1	T cruzi growth-2	T cruzi growth-3	3T3 cytotox	3T3 cytotox 2
COc1cccc(C#Cc2cnc3c(c2)C(=O)N([C@H](C)CO)C[C@@H](C)[C@H](CN(C)C(C)=O)O3)c1	-14	0	-6	·	·	·	·
Cc1ccc(S(=O)(=O)Nc2ccc3c(c2)C(=O)N([C@@H](C)CO)C[C@@H](C)[C@@H](CN(C)S(=O)(=O)c2ccccc2)OCCCC[C@H](C)O3)cc1	-75	-5	97*	102*	42	-20	17
Cc1ccc(-c2ccc([C@@H]3[C@@H](CO)N4CCCCN(C(=O)c5ccc(F)cc5)C[C@@H]34)cc2)cc1	-6	-6	107*	101*	53	-12	57*
COc1ccc(S(=O)(=O)N(C)C[C@H]2Oc3cc(C#CC4CCCC4)ccc3S(=O)(=O)N([C@@H](C)CO)C[C@@H]2C)cc1	?	6	40	·	·	·	·
COc1ccc(CN(C)C[C@@H]2Oc3c(NC(=O)C4CCOCC4)cccc3C(=O)N([C@H](C)CO)C[C@H]2C)cc1	5	1	-10	·	·	·	·
CC(C)NC(=O)Nc1ccc2c(c1)C(=O)N(C)[C@@H]1CC[C@@H](CC(=O)NC3CCCCC3)O[C@H]1CO2	-22	-2	15	·	·	·	·
CO[C@@H]1CN(C)C(=O)c2ccc(NC(=O)c3ccccc3F)cc2OC[C@@H](C)NC[C@@H]1C	2	·	-21	·	·	·	·
N#C[C@H]1[C@H](c2ccc(C#Cc3ccc(F)cc3)cc2)[C@H](CO)N1C(=O)C1CC1	-29	-16	114*	102*	76	-13	80*
CN1c2ccc(Br)cc2[C@H]2[C@H](CCN2C(=O)C2CC2)[C@H]1CO	2	0	104*	81	29	18	-1

Assay outcomes deposited in PubChem by Broad Institute.
